Experimental findings from PubChem BioAssay (NCI) are described below.

Experiment in all cases: NCI-60 one-dose screen, 48 h (100 = growth as untreated, 0 = no growth, -100 = all killed)
What all share (details): 10 µM unless noted

The subject of assay [1] is NCI-H23 lung.
Assay [2] relates to NCI-H226 lung.
The subject of assay [3] is NCI-H322M lung.
For assay [4], the system named is HOP-62 NSCLC.
Assay [5] deals with NCI-H460 lung.
For assay [6], the system named is NCI-H522 lung.
In assay [7] the test system is A549/ATCC NSCLC.
For assay [8], the system named is 786-0 renal.
In assay [9] the test system is COLO 205 colon.
For assay [10], the system named is DU-145 prostate.

This is part of a sample that, as a whole, favours compounds with a hit. Of some 83,000 tested, about 20% had one in any assay.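 48-hour exposure, single concentration, 96-well plates; percent growth endpoint where 0 means no net growth. Active: below 10.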 A number with no mark means an inactive call. Activity calls are given as the source filed them.

As to `Cn1cc(-c2csc(-c3cn(C)c4ncccc34)n2)c2cc(F)cnc21`, the growth in [1] was 70.5%; in [2], 94.4%; in assay [3] it was 112%; in assay [4], 99.1%; in [5], 84.1%; in assay [6] it was 22.2%. Besides, the growth in assay [7] was 73.6%; in assay [8] it was 91%.

With `COc1ccc2c(c1)nc(N)c1c3ccccc3cn21`, the growth in assay [1] is 79.1%; in assay [2], 95.3%; in assay [3] it was 88.1%; in [4], 85.6%; in [5] it was 72.4%; in [6], 58.1%. In addition, the growth in [7] was 75.9%; in [8] it was 92.7%.

Turning to `COc1ccc(/C=C2\COc3ccc(O)c(O)c3C2=O)cc1OC`, the growth is 41% in [1]; 46.6% in [2]; 48.9% in [3]; 11.6% in [4]; 1.26% (active) in [5]; -55.5% (active) in [6]. Moreover, the growth is 31.7% in assay [7], -17.8% (active) in assay [8], 55.6% in assay [9] and 6.44% (active) in [10].

For the compound `COc1ccc(-c2nnc(COc3ccc(NC(=O)Nc4cc(C(F)(F)F)cc(C(F)(F)F)c4)cc3F)o2)cc1`, the growth in [1] is -11% (active); in assay [2] it was 7.41% (active); in assay [3] it was 23.4%; in [4] it was 12.3%; in [5], 4.82% (active); in assay [6], -17.8% (active). In addition, the growth was 3.87% (active) in [7], 16.2% in assay [8], -40.7% (active) in [9] and 12.4% in assay [10].

For `COc1cc(Oc2cc(-c3cccnc3)ccc2NC(=O)Nc2ccc(F)cc2F)cc(OC)c1OC`, the growth was 99% in [1]; 97% in [2]; 112% in [3]; 96.4% in assay [4]; 99.1% in [5]; 94.8% in [6]. For the same compound, the growth is 94.6% in assay [7], 100% in assay [8], 96.9% in assay [9] and 113% in [10].

As for `C=Cc1nn2c(CCC(=O)c3nc4ccccc4[nH]3)nnc2s1`, the growth was 99.4% in [1]; 97.5% in [2]; 94% in assay [3]; 97.9% in assay [4]; 105% in assay [5]; 102% in assay [6]. Further, the growth in assay [7] was 105%; in [8], 97.5%.

For the compound `CCOC(Cc1c(N)[nH]c(=S)[nH]c1=O)OCC`, the growth in [1] was 104%; in assay [2], 96.8%; in assay [3], 98.9%; in [4], 102%; in assay [5], 114%; in assay [6], 93%. Also, the growth in [7] is 104%; in assay [8] it was 109%; in assay [9] it was 105%; in [10] it was 115%.

For the compound `O=C(Nc1nc2ccccc2s1)c1cc(-c2ccc(F)cc2)n2nc(-c3ccccc3)cc2n1`, the growth in assay [1] is 68.7%; in [2], 89.1%; in [3], 60.1%; in assay [4], 63.8%; in assay [5], 29.3%; in assay [6], 101%. Moreover, the growth in [7] was 51.2%; in assay [8], 11.7%; in assay [9], 65.2%; in assay [10] it was 89.1%.

On to `CSc1nc2c(c(=O)[nH]1)C(c1ccc(Cl)cc1)C1=C(N2)/C(=C/c2ccc(Cl)cc2)CNC1` (centres undefined), for which the growth is 69% in [1]; 78.9% in [2]; 64.1% in [3]; -2.54% (active) in assay [4]; 37.3% in [5]; 79.3% in assay [6]. Besides, the growth was 32.2% in assay [7], 88.4% in assay [8], 29.2% in assay [9] and 39.3% in assay [10].

As to `COc1ccc(C2=NN(C(=O)c3cc(OC)c(OC)c(OC)c3)C(c3ccc(C#N)cc3)C2)cc1OC` (centres undefined), the growth in assay [1] was 43.2%; in [2], 52.4%; in assay [3], 36.9%; in assay [4], 36.1%; in assay [5], 9.81% (active); in [6] it was -16% (active). Besides, the growth is 22% in [7], 25.1% in assay [8], -9.28% (active) in [9] and 5.75% (active) in [10].

On to `O=C1/C(=C/c2ccc([N+](=O)[O-])o2)Oc2ccc(Br)cc21`, for which the growth is 74.1% in assay [1]; 98% in assay [2]; 75.6% in assay [3]; 94.3% in assay [4]; 107% in assay [5]; -66.1% (active) in assay [6]. The growth in assay [7] is 107%; in assay [8] it was 28.3%; in assay [9], 8.53% (active); in assay [10], 72.1%.

In the case of `COc1ccc(-c2nc3sccn3c2-c2ccnc(S(C)(=O)=O)n2)cc1`, the growth was 100% in assay [1]; 90.4% in assay [2]; 55.4% in [3]; 78.7% in [4]; 88.9% in assay [5]; 26.7% in assay [6]. Further, the growth in assay [7] was 105%; in assay [8] it was 99.1%; in assay [9] it was 84.2%; in assay [10] it was 56.7%.

In the case of `CCC1(c2ccccc2)Oc2ccccc2-n2c(C#N)c3ccccc3c2C1=O` (centres undefined), the growth was 97.2% in assay [1]; 110% in assay [2]; 90.3% in assay [3]; 93.6% in assay [4]; 105% in assay [5]; 77.5% in assay [6]. The growth in assay [7] was 93.6%; in assay [8] it was 93.9%; in [9] it was 106%; in assay [10], 114%.

As for `CCN1C[C@@H](C)n2c(c(O)c3c(=O)n(Cc4ccc(F)c(Cl)c4)nc(C(=O)NC)c32)C1=O`, the growth in [1] is 11.3%; in assay [2], 26.4%; in assay [3], 18.4%; in [4], 26%; in assay [5] it was 15.2%; in [6] it was 69.3%. The growth is 11% in assay [7], 18.4% in [8], 101% in assay [9] and 22.6% in assay [10].

For `O=C(/C(=C/c1cccc([N+](=O)[O-])c1)c1ccccc1)c1ccccc1`, the growth is 68% in assay [1]; 58.8% in [2]; 80.6% in assay [3]; 91.2% in assay [4]; 67.9% in [5]; 43.8% in assay [6]. Further, the growth was 53.6% in assay [7], 68.4% in [8], 86.3% in assay [9] and 19.8% in assay [10].

With `Cc1nn(-c2ccccc2)c2c1oc(=O)c1cc(Cl)ccc12`, the growth was 107% in assay [1]; 96.3% in assay [2]; 90.5% in [3]; 91.6% in assay [4]; 107% in assay [5]; 113% in [6]. For the same compound, the growth was 102% in [7], 100% in assay [8], 120% in assay [9] and 169% in assay [10].

For the compound `COc1ccc2c(c1)C(=O)c1c-2c(OCCCN(C)C)nc2cc(Br)ccc12`, the growth in [1] was 75.5%; in [2] it was 57.2%; in assay [3], 80.7%; in assay [4], 68%; in [5] it was 36.2%; in assay [6], 61.6%. Besides, the growth in [7] is 24.6%; in assay [8], 77.2%; in assay [9], 64.6%; in assay [10] it was 78.5%.

In the case of `c1cnc2ccc3ncccc3c2c1`, the growth in assay [1] is 118%; in assay [2], 105%; in [3] it was 117%; in assay [4], 82.6%; in assay [5] it was 105%; in assay [6] it was 84.6%. The growth is 90.2% in assay [7], 103% in assay [8], 109% in assay [9] and 117% in assay [10].

`O=c1cc(-c2cccnc2)oc2c1ccc1ccccc12`: the growth in assay [1] is 69.9%; in assay [2] it was 91.5%; in assay [3], 117%; in assay [4], 88.6%; in assay [5] it was 70.4%; in [6], 62%. Besides, the growth was 65.6% in assay [7], 81.3% in assay [8], 80.5% in assay [9] and 88.6% in [10].

For `Cc1c(C(N)=O)sc2c1c(=O)n(Cc1ccccc1)c1nnc(SCC(=O)Nc3ccc(Cl)cc3)n21`, the growth was 57.7% in assay [1]; 9.97% (active) in [2]; 28.9% in assay [3]; -6.06% (active) in [4]; -12.3% (active) in assay [5]; 17.2% in [6]. Moreover, the growth in assay [7] is 20.7%; in assay [8], -41.2% (active); in [9], 50.7%; in assay [10], 39.5%.

`Nc1ccc(S(=O)(=O)Nc2ncccn2)cc1`: the growth in assay [1] was 114%; in assay [2], 100%; in assay [3] it was 120%; in assay [4], 108%; in assay [5], 108%; in [6] it was 106%. Besides, the growth in assay [7] was 100%; in [8] it was 107%; in assay [9], 114%; in [10], 104%.

`O=C(N1CCC(CN=c2cc3n(-c4ccc(Cl)cc4)c4ccccc4nc-3cc2Nc2ccc(Cl)cc2)CC1)N1CC1`: the growth in assay [1] is -58.2% (active); in [2], 37.2%; in assay [3], -54.3% (active); in [4], -85.2% (active); in [5] it was -71.5% (active); in assay [6], -76.7% (active). Further, the growth in [7] is -89.4% (active); in assay [8], -93.2% (active); in [9], -59% (active); in assay [10], -95.3% (active).

For the compound `CC(C)[O-].CC(C)[O-].CN(CCN(C)Cc1cc(F)cc(F)c1[O-])Cc1cc(F)cc(F)c1[O-].[Ti+4]`, the growth in assay [1] is 6.91% (active); in assay [2], 25.6%; in assay [3], 0.494% (active); in assay [4], -5.62% (active); in [5] it was -27.8% (active); in assay [6], -32.3% (active). Also, the growth in assay [7] was 2.03% (active); in assay [8] it was 19.1%; in assay [9] it was 1.34% (active); in assay [10] it was 17.7%.

For the compound `C=CCOc1ccc2c(c1)CC[C@@H]1[C@@H]2CC[C@@]2(C)[C@H]1CC[C@]2(C)O`, the growth in assay [1] was 92.8%; in assay [2], 104%; in assay [3], 81.2%; in assay [4], 109%; in assay [5], 46.3%; in assay [6], 60.3%. The growth is 80.3% in assay [7], 93.8% in assay [8], 75.6% in assay [9] and 121% in [10].

Take `Cc1ccc(C(=O)Nc2ccc(Cl)cc2C(=O)NCc2ccccc2)cc1`: the growth in assay [1] was 96.7%; in [2], 92.9%; in [3] it was 98.2%; in assay [4], 88.3%; in [5], 92.4%; in assay [6], 53.9%. Moreover, the growth is 85.9% in [7], 97.8% in [8], 97.4% in assay [9] and 96% in assay [10].

On to `CCOC(=O)c1c(C)c(C(=O)OCC)n(C)c1C`, for which the growth in assay [1] is 121%; in assay [2], 66.6%; in assay [3] it was 85.4%; in assay [4] it was 74.4%; in assay [5], 117%; in [6], 102%. The growth is 91.7% in assay [7], 92.5% in assay [8], 141% in assay [9] and 99% in assay [10].

`COc1ccc2c(c1)C(=O)c1c-2c(OCCN(C)C)nc2cc(OC)ccc12`: the growth in [1] is -57.2% (active); in assay [2], -25.7% (active); in assay [3] it was 19.7%; in assay [4] it was 14.9%; in assay [5], -70.7% (active); in [6] it was -22.1% (active). In addition, the growth in assay [7] is -43.6% (active); in [8], 36.1%; in assay [9], 2.84% (active); in assay [10] it was 29%.

With `COc1ccc(/C(=C2\O[C@@H]([C@H](O)CO)[C@H]3OC(C)(C)O[C@@H]23)c2cc(OC)c(OC)c(OC)c2)cc1O`, the growth in assay [1] was 89.8%; in assay [2], 110%; in [3], 109%; in assay [4], 88.4%; in assay [5], 107%; in assay [6], 57.5%. The growth is 89.4% in assay [7], 94.3% in assay [8], 126% in assay [9] and 87.1% in assay [10].
